Inconclusive results are not listed. Activity calls are given as the source filed them. Calls come from the whole dose curve; as a rule, active = well fitted curve in the direction sought with a large enough effect; inconclusive = small, poorly fitted or top-dose-only effect, or effect the other way, or another doubt; inactive = no such curve, though single readings can be large or run the other way.
Target: Alpha-galactosidase A (Homo sapiens) (UniProt P06280)
Assay: Confirmation of Inhibitors of Human alpha-Galactosidase Using Spleen Homogenate
Conditions: alpha-galactosidase enzyme activity; series mostly up to 56.2 µM
In short: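 Human spleen homogenate (1 ug) with 1 mM 4-methylumbelliferyl-alpha-D-galactopyranoside in citrate-phosphate pH 5.0, 0.01% Tween-20, 37C 40 min; compounds 0.5 nM–58 uM final. Stopped at pH 10, fluorescence Ex 365/Em 440; AC50 from Hill fits.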

Chain of Alpha-galactosidase A (Homo sapiens) (P06280 32-429 limits assumed): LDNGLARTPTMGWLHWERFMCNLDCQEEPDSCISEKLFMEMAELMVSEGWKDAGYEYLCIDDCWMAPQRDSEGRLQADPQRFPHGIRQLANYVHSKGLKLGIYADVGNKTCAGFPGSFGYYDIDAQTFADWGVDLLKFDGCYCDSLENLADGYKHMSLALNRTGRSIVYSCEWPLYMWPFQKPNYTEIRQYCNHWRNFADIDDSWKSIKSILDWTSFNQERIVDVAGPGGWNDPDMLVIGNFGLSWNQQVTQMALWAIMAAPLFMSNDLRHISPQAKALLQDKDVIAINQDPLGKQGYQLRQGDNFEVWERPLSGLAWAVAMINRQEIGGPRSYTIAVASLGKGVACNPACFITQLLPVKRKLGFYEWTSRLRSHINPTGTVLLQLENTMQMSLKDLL

outcome, inactive:
Nc1c(NCCN2CCOCC2)c2ccccc2oc1=O
CC(=O)Nc1cccc2c1C(=O)NC2=O
CCN(CC)S(=O)(=O)c1ccc2c(c1)C(=NNc1ccccc1)c1cc(S(=O)(=O)N(CC)CC)ccc1-2
C=CCSc1nc(-c2ccc3c(c2)OCO3)cc(C(F)(F)F)c1C#N
Cc1ccc(-c2nc(-c3cc4cc(Cl)ccc4oc3=O)sc2C)cc1
Cc1ccc(-c2cc(C(=O)N3CCN(S(=O)(=O)c4ccc(Br)s4)CC3)[nH]n2)c(C)c1
CC(=O)NNc1nc2ccccc2s1
COc1cccc(NC(=S)NCc2ccc3c(c2)cc(C)n3C)c1
Cc1ccc2c(c1)c1ncnc(N3CCC4(CC3)OCCO4)c1n2C
Clc1ccc(-c2ccnc(Oc3cc(Cl)ccc3Cl)n2)cc1
COc1cc([C@@H]2c3cc4c(cc3[C@@H](OC3OC5COC(C)OC5C(O)C3O)[C@H]3COC(=O)[C@H]23)OCO4)cc(OC)c1O (some centres not stated)
NN=C1c2cc(S(=O)(=O)NCCO)ccc2-c2ccc(S(=O)(=O)NCCO)cc21
COc1cc(/C=N/Nc2ccc(Cl)c(C(=O)O)c2)ccc1OC(=O)c1ccccc1F
CC1(CCc2ccc3c(c2)OCO3)NC(=O)c2ccccc2N1 (configuration not stated)
COC(=O)c1ccc(S(=O)(=O)N2CCOCC2)cc1
Cc1cc(C)nc(SCc2cc(=O)c(OC(=O)c3ccco3)co2)n1
CC1=C(C(=O)Nc2ccccc2C)C(c2ccccn2)n2nc(SCc3ccccc3F)nc2N1 (configuration not stated)

From PubChem BioAssay AID2108 (National Center for Advancing Translational Sciences (NCATS), 2009)
